# Test results from PubChem BioAssay AID1851 (National Center for Advancing Translational Sciences (NCATS), 2009).
# “And” between values parts separate entries of the source, which are not always exact repeats. Equal values may be shown once. In all, about 16,000 compounds went through this assay and about 5,700 (36%) were called active. Roughly 24% stayed inconclusive and do not appear here. The list shows a part of the results. Unmarked numbers belong to inactive results. Calls come from the whole dose curve; as a rule, active = well fitted curve in the direction sought with a large enough effect; inconclusive = small, poorly fitted or top-dose-only effect, or effect the other way; inactive = no such curve, though single readings can be large or run the other way.
# Target: Cytochrome P450 1A2 (Homo sapiens) (UniProt P05177)
# Assay: Cytochrome panel assay with activity outcomes
# Conditions: recombinant CYP, pro-luciferin dealkylation, luminescence, p450-cyp1a2; series mostly up to 57.1 µM; activity, negative = inhibition: at the top concentration
# % is set by controls: 0 for no effect and ±100 for the full control effect.
# Cytochrome P450 1A2 (Homo sapiens), sequence (P05177 whole entry, looked up): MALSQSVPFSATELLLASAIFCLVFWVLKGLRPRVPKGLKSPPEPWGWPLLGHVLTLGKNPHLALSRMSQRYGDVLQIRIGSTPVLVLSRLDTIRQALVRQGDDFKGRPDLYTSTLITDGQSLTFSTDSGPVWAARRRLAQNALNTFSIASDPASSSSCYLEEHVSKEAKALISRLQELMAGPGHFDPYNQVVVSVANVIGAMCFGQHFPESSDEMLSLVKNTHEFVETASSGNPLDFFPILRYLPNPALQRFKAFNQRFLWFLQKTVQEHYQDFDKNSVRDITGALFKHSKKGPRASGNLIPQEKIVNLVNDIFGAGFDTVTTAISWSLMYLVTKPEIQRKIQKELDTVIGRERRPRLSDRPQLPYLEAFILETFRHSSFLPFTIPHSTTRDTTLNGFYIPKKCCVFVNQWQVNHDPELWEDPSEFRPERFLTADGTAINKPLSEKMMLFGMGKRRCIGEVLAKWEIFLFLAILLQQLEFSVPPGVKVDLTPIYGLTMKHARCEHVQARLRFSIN
Compound,"activity, negative = inhibition",AC50
N=c1ccn2c(n1)O[C@@H]1[C@@H](O)[C@H](CO)O[C@H]12,-3.76%,
N/N=C1/CC(=O)NC(=O)N1,,631 nM (active)
COc1ccc(-c2csc3c2[N+]2=CCC=C2C3=O)cc1,,501 nM (active)
COc1ccc2c(Cl)c(C(=O)NCCCn3ccnc3)sc2c1Cl,,631 nM (active)
COc1ccc(-c2nn(-c3ccccc3)cc2/C=N/NC(=O)c2ccc3c(c2)OCO3)cc1,-8.19%,
Cc1ccccc1NC(=O)CN1CCC(n2nnc3ccccc32)CC1,-9.11%,
O=C(O)C1C2C=CC3(CN(Cc4ccccn4)C(=O)C13)O2 (stereo not given),-1.4%,
Cc1noc(C)c1-c1cc(N2CCN(C)CC2)ncn1,,10000 nM (active)
N=C(N)SCc1cccc(-c2nc3ccccc3c(=O)o2)c1,-10.3% [at 2.29 µM],
NC(N)=NC[C@@H]1CCCCCCN1,-17.8% [at 11.4 µM],
C=CCSc1nn2c(=O)c3ccccc3nc2s1,,1000 nM (active)
COc1cccc([C@@H]2Oc3ccc(OC)cc3/C(=N/O[C@@H](C)CN3CCCCc4nc(C)c(C)cc43)[C@@H]2O)c1,-8.62% [at 11.4 µM],
CN(C)Cc1ccccc1-c1cncnc1NCc1cccs1,,25100 nM (active)
NC(=O)c1nn(-c2ccccc2)c(=O)cc1O,1.04%,
O=C(CSc1nc2ccccc2s1)NNC(=S)Nc1ccc(Br)cc1,,5010 nM (active)
CC(C)C(=O)Nc1ccc(C(=O)NNC(=O)C(c2ccccc2)c2ccccc2)cc1,-16.1%,
CCc1nc(SCC(=O)NCCc2ccccc2)c2oc3ccccc3c2n1,,1580 nM (active)
O=C(O)CCCC[C@H]1CCSS1,0.489%,
Cc1cc(Cl)ccc1OC(C)C(=O)Nc1ccc(S(=O)(=O)Nc2cnc3ccccc3n2)cc1 (stereo not given),-13.5%,
Cc1cnc(CNc2ncnc3ccc(-c4ccc(N(C)C)cc4)cc23)cn1,,1000 nM (active)
COC(=O)N1CCC2(CC1)CCN(c1ccncc1)CC2,0.475%,
COc1ccccc1CNc1ncnc2ccc(-c3ccc(C(=O)N(C)C)cc3)cc12,,12600 nM (active)
CCOC(=O)C(NC(C)=O)C(OC(C)=O)c1cccc(N(CCO)CCO)c1 (stereo not given),-4.35%,
COc1ccc(Oc2ncc3nc(-c4ccc(Cl)cc4)c(=O)n(C)c3n2)cc1,,631 nM (active)

Compound,"activity, negative = inhibition",AC50
COc1ccc(CCCO[C@@H](Cn2ccnc2)c2ccc(OC)cc2)cc1,,15.8 nM (active)
COCc1nnc(NC(=O)CCN2C(=O)c3ccccc3C2=O)s1,-18%,
COc1cccc(-c2cc(NCc3ccccc3OC)ncn2)c1,,1260 nM (active)
COCc1nnc(NC(=O)CC(c2ccccc2)c2ccccc2)s1,7.41%,
COc1ccccc1-c1cc(Nc2ccn[nH]2)ncn1,,631 nM (active)
O=c1c2c(-c3ccc(Cl)cc3)csc2nc2n1CCC2,,1260 nM (active)
Cc1cccc(NC(=S)N/N=C/c2ccc([N+](=O)[O-])s2)c1,,1410 nM (active)
O=C(O)C1CCN(c2ncccn2)CC1,-15.9%,
CC(C)N1CCN(c2ccc(OC[C@@H]3CO[C@@](Cn4cncn4)(c4ccc(Cl)cc4Cl)O3)cc2)CC1,-3.45% [at 25.6 µM],
Cn1c(=O)c2[nH]cnc2n(C)c1=O,-18.4% [at 25.6 µM],
COC(=O)C1=C(C)NC(=O)NC1c1ccsc1 (stereo not given),12.8%,
Cc1c(Cl)cccc1NC(=O)CCC(=O)NNC(=O)c1ccco1,-7.06%,
COC(=O)[C@@]1(Cc2ccc(OC)cc2)[C@@H]2[C@@H](CC(=O)[C@H]2CC(=O)C(=O)N2CCCC2)CN1C(=O)c1ccccc1,-20.3%,
CC(=O)c1c(N2CCC(C(N)=O)CC2)nc(=S)n(-c2ccccc2)c1C,-0.743%,
O=C1C2[C@@H](c3ccccc3)N[C@@H](c3ccccc3)C1[C@H](c1ccccc1)N[C@H]2c1ccccc1,-18.6% [at 11.4 µM],
CN1CCN(c2ncc3nc(-c4cccs4)c(=O)n(C[C@H]4CCCO4)c3n2)CC1,,12600 nM (active)
COc1ccc(COC(=O)N/N=C2/C[C@@H](O)[C@@H](O)[C@@H]3[C@@H]4C(=O)N(C(C)(C)C)C(=O)[C@H]4CC[C@H]23)cc1,-10.2% [at 11.4 µM],
C/C(=N\OC(=O)c1ccccc1)c1cc(-c2ccc(Cl)cc2)no1,,2820 nM (active)
N#CCCn1c(=O)c(-c2cc(F)cc(F)c2)nc2cnc(Oc3ccccc3)nc21,,2000 nM (active)
Cc1oc(-c2ccccc2Cl)nc1CSCC(=O)NC1CC1,,15800 nM (active)
CCCCn1nc2cc(C(=O)NCC3CC3)ccc2c1OCC,-28.4%,
O=C1O[C@H](CN2CCOCC2)CN1/N=C\c1ccc([N+](=O)[O-])o1,-16.3% [at 25.6 µM],
CCCc1nnc(SCC(=O)N2C(C)CCCC2C)n1CCCOC (stereo not given),3.47%,
Nc1ccccc1S[C@@H](C[N+](=O)[O-])c1ccc2c(c1)OCO2,,631 nM (active)

Compound,"activity, negative = inhibition",AC50
C1CCc2c(nc3nnnn3c2NC2CCCC2)C1,,11200 nM (active)
O=C(Nc1cccnc1)c1ccc2snnc2c1,,63.1 nM (active)
CO[C@@H]1COC(=O)C/C=C\[C@H](C)[C@@H](NS(=O)(=O)c2ccc(C)cc2)COC(=O)C/C=C\[C@@H]1C,-5.33% [at 11.4 µM] and -2.04% [at 11.4 µM],
CO[C@@H]1/C=C\O[C@]2(C)Oc3c(C)c(O)c4c(O)c(cc(O)c4c3C2=O)NC(=O)/C(C)=C\C=C/[C@H](C)[C@@H](O)[C@H](C)[C@H](O)[C@H](C)[C@H](OC(C)=O)[C@@H]1C,-9.97% [at 11.4 µM],
CCOC(=O)C(=Cc1ccc(-c2ccsc2C(=O)OC)o1)C(=O)OCC,,14100 nM (active)
N[C@@H](Cc1c[nH]c2ccc([N+](=O)[O-])cc12)C(=O)O,-10.4% [at 11.4 µM],
CC(C)CC(=O)N1CCC(N2CCN(c3ccccc3)CC2)CC1,-29.8%,
COc1cc(/C=C(\C#N)c2nc3c(s2)CC(C)CC3)ccc1O (stereo not given),,1120 nM (active)
CCn1c(-c2ccoc2C)n[nH]c1=S,,22400 nM (active)
COc1cccc(-c2nc(NCCNC(C)=O)c3ccccc3n2)c1,,2510 nM (active)
COC(=O)c1c(-c2ccccc2)csc1NC(=O)CSc1ncnc2sc(C)c(C)c12,-28.3%,
COc1ccccc1CNC(=O)CCCn1c(=O)c2ccccc2n(CC(=O)NC2CCCC2)c1=O,0.328%,
Cc1cnc(CNc2ncnc3ccc(-c4cccc(C#N)c4)cc23)cn1,,398 nM (active)
CN1CC(c2ccccn2)C2(SC(=S)N(Cc3ccccc3)C2=O)C12C(=O)Nc1ccccc12 (stereo not given),,17800 nM (active)
CCOC(OCC)P(=O)(O)CCCNCc1ccc(Cl)c(Cl)c1,-38%,
Cc1cc2[nH]c(=O)c3ccccc3n2n1,,1260 nM (active)
N#C/C(=C\c1ccc(Cl)cc1)c1nc2ncccc2[nH]1,,2000 nM (active)
Cc1ccc(-c2n[nH]c(=S)n2/N=C/c2cccn2C)cc1,,3550 nM (active)
COCC(=O)N1CCC2(CCCN(Cc3nccs3)C2)CC1,2.83%,
CC(=O)Nc1ccc(NCN2C(=O)C3C4CCC(C4)C3C2=O)cc1 (stereo not given),10.1%,
CCOc1cc(NC(=O)c2ccccc2[N+](=O)[O-])c(OCC)cc1NC(=O)CC(C)C,-11.8%,
O=C(/C=C/c1ccc(Cl)cc1)NCCSc1ccccc1,,1580 nM (active)
Cc1c(C(=O)Nc2nccs2)sc2nc(-c3cccs3)cc(C(F)(F)F)c12,,1580 nM (active)
COC(=O)N1CCC2(CCN(Cc3ccccc3OC)CC2)CC1,2.41%,

Compound,"activity, negative = inhibition",AC50
C[N+]1(C)CCC(OC(=O)C(c2ccccc2)c2ccccc2)CC1,7.34%,
CCCOc1ccc(C2C(=O)N(C3CCCCC3)CC(=O)N2C2CC2)cc1OC (stereo not given),-13.6%,
COc1ccc(C[C@@H]2C(=O)N[C@H](C)C(=O)N(C)[C@@H]3Cc4ccc(cc4)Oc4cc(ccc4O)C[C@H](C(=O)N[C@@H](C)C(=O)N[C@H](C)C(=O)N2C)N(C)C3=O)cc1,-16.4% [at 11.4 µM],
O=C(c1cccs1)n1nc(-c2ccc(Cl)cc2)nc1NCc1ccco1,,316 nM (active)
Cc1ccc(N=CC2=C(O)CC(c3ccco3)CC2=O)cc1 (stereo not given),,25100 nM (active)
O=C(NC1CCCCCC1)c1cccs1,,5010 nM (active)
N#Cc1ccccc1-c1ccc2ncnc(NC3CC3)c2c1,,100 nM (active)
O=C(O)Cc1cc(Cl)ccc1O,-16.6% [at 11.4 µM],
CCCC(=O)Nc1nc(-c2ccc3c(c2)CCN3S(C)(=O)=O)cs1,-3.69%,
Cc1noc(NS(=O)(=O)c2ccc(NC(=O)CC34CC5CC(CC(Br)(C5)C3)C4)cc2)c1C,0.211%,
CCc1nc(SCC(=O)NNC(=O)C2CCCCC2)c2ccccc2n1,1.59%,
Cc1noc(C)c1C(=O)N1CCC2(CC1)CN(c1ncccn1)C2,13.8%,
Cn1c(=O)c(-c2ccc(Cl)cc2)nc2cncnc21,,25.1 nM (active)
Cc1nn(-c2ccccc2)c2c1C(c1ccc(O)c(O)c1)N1C(=N2)C(Nc2ccccc2)=Nc2ccccc21 (stereo not given),-3.72%,
O=c1c(-c2ccc(O)cc2)coc2cc(O)cc(O)c12,,5010 nM (active)
COc1ccccc1CNc1ncnc2ccc(-c3ccc(N(C)C)cc3)cc12,,794 nM (active)
O=C(c1cc(C(F)(F)F)cc(C(F)(F)F)c1)N1CCC[C@@]2(CCN(c3ccccc3)C2)C1,-17.8%,
CS(=O)(=O)Nc1cccc(-c2nc(NCc3ccccc3)c3ccccc3n2)c1,,2510 nM (active)
Cc1ccccc1OCC(=O)Nc1sc(C(=O)Nc2cccc(C)c2C)c(C)c1C#N,7.9%,
Cc1ccc(OCC(=O)NNC(=O)CCc2ccccc2)cc1,-15.2%,
C=CCc1cccc2cc(C(=O)N(CC)CC)c(=O)oc12,,1410 nM (active)
Cc1ccc(-n2c(CCC(=O)O)ccc2-c2cccs2)cc1C,,14100 nM (active)
Cn1c(=O)c(-c2ccc(F)cc2)nc2cncnc21,,158 nM (active)
